# In PubChem BioAssay:
# Several values for one entry are separate records, joined by “and”; a condition that tells them apart may be missing. Identical values can stand only once. Activity calls are given as the source filed them. Unless noted, no stated cut-off is given here; in the data, active means inhibition above about 80%; inactive means the rest.
# Key:
# [1] = target: NAD(+) hydrolase SARM1 (Homo sapiens) (UniProt Q6SZW1); assay: blocking NAD cleavage by SARM1 SAM-TIR – cell lysate, NAD-Glo luminescence (AID 1508614;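 active means compound whose remaining NAD level is above about 45 nM, limit read from the data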); settings: SAM-TIR HEK293T lysate NADase, at 1 µM, stronger effect = higher value
# NAD(+) hydrolase SARM1 (Homo sapiens), sequence (Q6SZW1 whole entry, looked up, the tested form may be a part): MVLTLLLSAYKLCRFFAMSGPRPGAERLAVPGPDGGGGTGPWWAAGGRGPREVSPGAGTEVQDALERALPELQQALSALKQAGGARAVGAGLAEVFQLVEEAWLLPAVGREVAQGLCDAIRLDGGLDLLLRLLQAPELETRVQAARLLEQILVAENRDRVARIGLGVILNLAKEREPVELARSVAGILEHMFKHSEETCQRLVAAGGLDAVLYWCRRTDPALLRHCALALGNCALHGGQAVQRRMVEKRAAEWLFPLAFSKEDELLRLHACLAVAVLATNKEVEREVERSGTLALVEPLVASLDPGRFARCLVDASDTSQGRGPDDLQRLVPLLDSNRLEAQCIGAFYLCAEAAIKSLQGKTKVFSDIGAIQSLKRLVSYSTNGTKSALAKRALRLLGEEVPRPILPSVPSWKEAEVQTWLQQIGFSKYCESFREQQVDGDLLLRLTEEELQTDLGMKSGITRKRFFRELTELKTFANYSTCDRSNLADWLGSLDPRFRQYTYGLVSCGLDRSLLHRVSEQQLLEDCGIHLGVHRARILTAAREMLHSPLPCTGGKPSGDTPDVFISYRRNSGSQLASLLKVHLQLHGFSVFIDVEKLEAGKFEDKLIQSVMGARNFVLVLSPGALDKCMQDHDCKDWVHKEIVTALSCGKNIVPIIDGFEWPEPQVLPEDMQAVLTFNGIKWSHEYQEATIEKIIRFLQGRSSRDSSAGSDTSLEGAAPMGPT
# [2] = target: Mitogen-activated protein kinase 7 (Homo sapiens) (UniProt Q13164); assay: Gal4-ERK5 driven luciferase induction – cell-based, HTS, primary screen (AID 1508626;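 active means luciferase signal above three times the same-plate solvent-only control wells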;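 further: luciferase driven by Gal4-ERK5 fusion binding five Gal4 sites before minimal TATA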); settings: HeLa Gal4-ERK5 transactivation, 18 h, at 5 µM, stronger effect = higher value
# Mitogen-activated protein kinase 7 (Homo sapiens), sequence (Q13164 whole entry, looked up, the tested form may be a part): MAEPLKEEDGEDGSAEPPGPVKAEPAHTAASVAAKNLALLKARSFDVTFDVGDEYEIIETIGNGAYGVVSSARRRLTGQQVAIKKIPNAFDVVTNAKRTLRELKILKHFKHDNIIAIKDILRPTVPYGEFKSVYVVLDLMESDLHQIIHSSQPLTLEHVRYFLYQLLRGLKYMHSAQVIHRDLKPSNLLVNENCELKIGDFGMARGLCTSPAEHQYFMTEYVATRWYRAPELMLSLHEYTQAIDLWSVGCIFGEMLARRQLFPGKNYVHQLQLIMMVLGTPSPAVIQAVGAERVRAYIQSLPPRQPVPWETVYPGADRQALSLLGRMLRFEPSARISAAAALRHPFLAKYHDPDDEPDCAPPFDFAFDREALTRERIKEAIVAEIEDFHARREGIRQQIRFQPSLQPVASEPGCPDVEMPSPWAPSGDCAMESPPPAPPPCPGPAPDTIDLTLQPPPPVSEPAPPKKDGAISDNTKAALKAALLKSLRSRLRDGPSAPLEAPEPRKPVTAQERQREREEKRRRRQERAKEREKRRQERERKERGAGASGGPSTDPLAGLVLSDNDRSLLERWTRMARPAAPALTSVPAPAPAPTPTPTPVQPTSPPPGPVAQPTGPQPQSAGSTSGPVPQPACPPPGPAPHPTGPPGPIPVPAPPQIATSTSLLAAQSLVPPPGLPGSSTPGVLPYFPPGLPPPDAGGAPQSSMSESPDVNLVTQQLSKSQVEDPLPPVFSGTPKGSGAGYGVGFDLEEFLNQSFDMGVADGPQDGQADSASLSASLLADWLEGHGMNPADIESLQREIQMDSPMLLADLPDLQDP
# [3] = growth inhibition, single agent or in combination, cell-based, chromothripsis tumors, cisplatin or BGB combos (AID 1671449); settings: LFS_MB_P medulloblastoma cells;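 further: cells exposed for 96 hours; 0% = vehicle DMSO and 100% = killing by high DMSO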
# [4] = growth inhibition, single agent and combos, cell-based, chromothripsis tumors, cisplatin or BGB combos (AID 1671450); settings: HDN33 neuroblastoma cells, stronger effect = higher value;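 further: cells exposed to compound for four days; 0% = vehicle DMSO and 100% = cell killing by high DMSO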
# [5] = growth inhibition, single agents and combos, ICB984, cell-based, cisplatin or BGB combos, synergistic combos for chromothripsis tumors (AID 1671451; call rule not given here;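 further: cells exposed for 96 hours before readout; 0% = vehicle DMSO and 100% = killing by high DMSO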); settings: ICB984 medulloblastoma cells, drug combinations, stronger effect = higher value
# [6] = growth inhibition, single agents and combos, LFS_MB_1R, cell-based, cisplatin or BGB combos, synergistic combos for chromothripsis tumors (AID 1671452); settings: LFS_MB_1R medulloblastoma cells, stronger effect = higher value;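 further: cells exposed for 96 hours before readout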
# [7] = growth inhibition, single agents and combos, HTB85, cell-based, BGB or cisplatin IC20 combos, synergistic combos for chromothripsis tumors (AID 1671453); settings: HTB85 osteosarcoma cells, drug combinations, stronger effect = higher value;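 further: cells exposed for 96 hours before readout; 0% = vehicle DMSO and 100% = high DMSO killing control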
# [8] = growth inhibition, single agents and combos, CRL2098, cell-based, BGB or cisplatin IC20 combos, synergistic combos for chromothripsis tumors (AID 1671454); settings: CRL2098 osteosarcoma cells, drug combinations, stronger effect = higher value;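 further: cells exposed for 96 h before readout; 0% = vehicle DMSO and 100% = killing by high DMSO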
# [9] = growth inhibition, single agents and combos, HD-MB03, cell-based, BGB or cisplatin IC20 combos, synergistic combos for chromothripsis tumors (AID 1671455; in the data active means inhibition above about 83%;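 further: 0% = vehicle DMSO and 100% = high DMSO as cytotoxic control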); settings: HD-MB03 medulloblastoma cells, stronger effect = higher value
# [10] = growth inhibition, single agents and combos, UWB1.289, cell-based, BGB or cisplatin combos, synergistic combos for chromothripsis tumors (AID 1671456); settings: UWB1.289 ovarian carcinoma cells, stronger effect = higher value;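 further: cells exposed to compound for four days; 0% = vehicle DMSO and 100% = killing by high DMSO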
# [11] = growth inhibition, single agents and combos, LFS_MB_2R, cell-based, cisplatin combos, synergistic combos for chromothripsis tumors (AID 1671457); settings: LFS_MB_2R medulloblastoma cells, stronger effect = higher value;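 further: cells exposed to compound for four days before readout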
# [12] = growth inhibition, MDA-MB-436, cell-based, BGB or cisplatin combos, synergistic combos for chromothripsis tumors (AID 1671458; call rule not given here;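 further: cells exposed for 96 hours; 0% = vehicle DMSO and 100% = killing by high DMSO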); settings: MDA-MB-436 breast carcinoma growth inhibition, drug combinations, stronger effect = higher value
# [13] = UWB1.289_BRCA1 ovarian cancer growth, cell-based, BGB or cisplatin combinations (AID 1671459); settings: UWB1.289 BRCA1 ovarian carcinoma, drug combinations, stronger effect = higher value
# [14] = drug combination toxicity in non-malignant astrocytes – cell-based, BGB or cisplatin IC20 combos, cytotoxicity control for chromothriptic childhood tumor combination screen (AID 1671460); settings: Human astrocytes, viability inhibition, drug combinations, at 0.5 µM, stronger effect = higher value;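 further: cells exposed to compounds for 96 hours before viability readout; 0% = vehicle and 100% = killing control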
# [15] = BT084 cell growth, single and combined drugs, ICGC_MB145, cisplatin and BGB IC40 combos (AID 1671461); settings: BT084 medulloblastoma cells, drug combinations, stronger effect = higher value;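 further: cells exposed to drugs for 96 hours; 0% = vehicle DMSO and 100% = high DMSO full killing control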
# [16] = RCMB18 cell growth, single agent and combined, cisplatin and BGB IC40 combos (AID 1671462); settings: RCMB18 medulloblastoma cells, stronger effect = higher value;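 further: cells exposed to compound for four days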
# [17] = CRL1545 cell growth, single agent and combined, cisplatin and BGB IC20 combos (AID 1671464); settings: CRL1545 osteosarcoma cells, stronger effect = higher value;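 further: cells exposed to compound for 96 hours before readout; 0% = vehicle DMSO and 100% = high DMSO killing control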
# [18] = galactose survival enhancers in mitochondrial complex I cybrids – cell-based, galactose medium, ATP luminescence, primary screen (AID 1645843;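 active means z-score of at least 1.8 in each of two replicates, scored against plate mean and spread of sample wells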;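 further: positive z means more ATP and so rescue of galactose-driven cybrid death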); settings: complex I mutant cybrid cells, 72 h, stronger effect = higher value
# [19] = measured here: combination with BGB IC40, at 0.05 µM
# [20] = measured here: with BGB IC20 combination, at 0.5 µM
# [21] = measured here: with cisplatin IC20 combination, at 0.5 µM
# [22] = measured here: combination with cisplatin, at 0.5 µM
# [23] = measured here: combination with cisplatin, at 5 µM
structure (smiles),measurement,setting,value
O=C(O)P(=O)(O)O,remaining NAD,[1],10 nM (inactive)
same,luciferase signal,[2],16 AU (inactive)
same,inhibition,"[3]; at 0.5 µM, stronger effect = higher value",-17.5% (inactive)
same,inhibition,"[3]; measured here: combination with BGB IC20, at 0.005 µM",-17.5%
same,inhibition,"[3]; measured here: combination with BGB IC40, at 0.005 µM",-19.7%
same,inhibition,[3]; [19],-16.3%
same,inhibition,"[3]; measured here: combination with cisplatin, at 0.5 µM, stronger effect = higher value",-28.3%
same,inhibition,"[3]; measured here: combination with cisplatin, at 5 µM, stronger effect = higher value",-12.6%
same,inhibition,"[4]; BGB combo, at 5 µM",-58%
same,inhibition,[4]; at 0.5 µM,-36.9% (inactive)
same,inhibition,"[4]; cisplatin combo, at 5 µM",-60.9%
same,inhibition,[4]; [20],-38.1%
same,inhibition,[4]; [21],-23.4%
same,inhibition,"[4]; single agent, at 5 µM",-52.1%
same,inhibition,"[5]; BGB IC20 combo, at 0.005 µM",-19.7%
same,inhibition,"[5]; BGB IC40 combo, at 0.005 µM",-25.3%
same,inhibition,"[5]; BGB IC40 combo, at 0.05 µM",-29.6%
same,inhibition,[5]; at 0.5 µM,-22.4% (inactive)
same,inhibition,"[5]; cisplatin combo, at 0.05 µM",-29.6%
same,inhibition,"[5]; cisplatin combo, at 0.5 µM",-36.7%
same,inhibition,"[5]; cisplatin combo, at 5 µM",-14%
same,inhibition,"[5]; measured here: 5 uM single agent, at 5 µM",-14.5%
same,inhibition,[6]; at 0.5 µM,-51.1% (inactive)
same,inhibition,[6]; [19],-50.8%
same,inhibition,[6]; [22],-81.2%
same,inhibition,[6]; [23],-40.9%
same,inhibition,[7]; at 0.5 µM,-23.4% (inactive)
same,inhibition,"[7]; measured here: with BGB IC20, at 0.5 µM",-66.1%
same,inhibition,"[7]; measured here: with BGB IC20, at 5 µM",-35%
same,inhibition,"[7]; measured here: with cisplatin IC20, at 0.5 µM",20.5%
same,inhibition,"[7]; measured here: with cisplatin IC20, at 5 µM",-22.8%
same,inhibition,"[7]; single agent, at 5 µM",-25.8%
same,inhibition,[8]; at 0.5 µM,-107% (inactive)
same,inhibition,"[8]; measured here: combination with BGB at IC20, at 0.5 µM",-77.3%
same,inhibition,"[8]; measured here: combination with cisplatin at IC20, at 0.5 µM",-148%
same,inhibition,[9]; at 0.5 µM,-14.1% (inactive)
same,inhibition,"[9]; measured here: combo with BGB at IC20, at 0.5 µM",-16%
same,inhibition,"[9]; measured here: combo with cisplatin at IC20, at 0.5 µM",-17.1%
same,inhibition,[10]; at 0.5 µM,-11.3% (inactive)
same,inhibition,"[10]; measured here: inhibition with BGB combination, at 0.05 µM",-27.2%
same,inhibition,"[10]; measured here: inhibition with cisplatin combination, at 0.05 µM",-24%
same,inhibition,[11]; at 0.5 µM,-19.3% (inactive)
same,inhibition,[11]; [22],-14.2%
same,inhibition,[11]; [23],-18.5%
same,inhibition,[12]; at 0.5 µM,-30.5% (inactive)
same,inhibition,"[12]; measured here: BGB combination, at 0.5 µM",-34.2%
same,inhibition,"[12]; measured here: BGB combination, at 5 µM",-30.6%
same,inhibition,"[12]; measured here: cisplatin combination, at 0.5 µM",-45.7%
same,inhibition,"[12]; measured here: cisplatin combination, at 5 µM",-24.2%
same,inhibition,"[13]; BGB combination, concentration series, at 5 µM",-19.2%
same,inhibition,[13]; at 0.5 µM,-15.7% (inactive)
same,inhibition,"[13]; cisplatin combination, concentration series, at 5 µM",-10.9%
same,inhibition,[14],0.14% (inactive)
same,inhibition,[14]; measured here: combo with BGB IC20,1.18%
same,inhibition,[14]; measured here: combo with cisplatin IC20,-8.98%
same,inhibition,[15]; at 0.5 µM,-21.4% (inactive)
same,inhibition,"[15]; cisplatin combination, at 0.5 µM",-13.9%
same,inhibition,"[15]; cisplatin combination, at 5 µM",-72.5%
same,inhibition,"[15]; measured here: BGB IC40 combination 0.05 uM, at 0.05 µM",11.4%
same,inhibition,"[15]; single agent, at 5 µM",-13.1%
same,inhibition,[16]; at 0.5 µM,-28.6% (inactive)
same,inhibition,"[16]; cisplatin combo, at 5 µM",-9.59%
same,inhibition,"[16]; measured here: BGB IC40 combination, at 0.05 µM",-13.4%
same,inhibition,[16]; [22],-44.4%
same,inhibition,"[16]; single agent, at 5 µM",-27.5%
same,inhibition,[17]; at 0.5 µM,-83.7% (inactive)
same,inhibition,[17]; [20],-15.5%
same,inhibition,[17]; [21],-118%
same,inhibition,"[17]; single agent, at 0.05 µM",-51.7%
same,inhibition,"[17]; single agent, at 5 µM",-82.1%
CSc1ccc2c(c1)C(N1CCN(C)CC1)Cc1ccccc1S2 (configuration not stated),remaining NAD,[1],10 nM (inactive)
same,z-score,[18],-1.29 (inactive) and -1.22 (inactive) and -2.1 (inactive)
